Assay outcomes: PubChem, National Center for Advancing Translational Sciences (NCATS)
PLK1 PBD block: qHTS for Inhibitors of PLK1-PDB (polo-like kinase 1 - polo-box domain): Primary Screen. Plk1 PBD binding of FITC phosphopeptide, fluorescence polarization. Serine/threonine-protein kinase PLK1 (Homo sapiens), P53350. Potency, µM, for the others: max response, negative = inhibition, actives largely listed as inhibitors. 360,000 compounds, 2.8% hits. AID 720504, 2013; further: series mostly up to about 57 µM; nearly all actives have a fitted effect of over 65% in size
Target sequence (P53350 whole entry, looked up, the tested form may be a part): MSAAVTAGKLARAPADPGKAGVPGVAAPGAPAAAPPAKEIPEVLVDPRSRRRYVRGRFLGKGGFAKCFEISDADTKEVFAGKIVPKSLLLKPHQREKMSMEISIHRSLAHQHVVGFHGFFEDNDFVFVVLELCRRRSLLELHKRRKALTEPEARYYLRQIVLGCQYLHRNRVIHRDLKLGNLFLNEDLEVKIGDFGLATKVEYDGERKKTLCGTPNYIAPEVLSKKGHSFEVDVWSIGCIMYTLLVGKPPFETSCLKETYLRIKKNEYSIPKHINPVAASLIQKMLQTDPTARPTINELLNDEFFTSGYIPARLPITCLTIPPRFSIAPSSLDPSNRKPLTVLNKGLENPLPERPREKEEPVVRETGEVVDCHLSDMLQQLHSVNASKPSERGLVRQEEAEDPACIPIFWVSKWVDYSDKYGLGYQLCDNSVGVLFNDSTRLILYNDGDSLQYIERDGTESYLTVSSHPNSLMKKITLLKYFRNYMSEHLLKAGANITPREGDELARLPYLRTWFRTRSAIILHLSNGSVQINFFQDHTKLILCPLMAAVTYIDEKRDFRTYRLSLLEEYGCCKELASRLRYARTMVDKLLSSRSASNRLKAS
VDR inh: Inhibitors of the vitamin D receptor (VDR): qHTS; 400,000 compounds, 0.93% hits; Vitamin D3 receptor (Homo sapiens), P11473; VDR-SRC2-3 peptide fluorescence polarization, 2 h; AID 504847, 2011; Potency, µM, for the others: max response, negative = inhibition, most hits filed as inhibitors
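FP read-out; VDR + SRC2-3 coactivator peptide; 23 nl compound by pintool; 2 h RT incubation; reagents held at 4 deg C, protected from light.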
Sfp inh: qHTS Assay for Inhibitors of Bacillus subtilis Sfp phosphopantetheinyl transferase (PPTase) | 4'-phosphopantetheinyl transferase ffp (Bacillus subtilis), Q9F4F7 | Biochemical Sfp PPTase activity, qHTS | Potency, µM, for inactives: largest response in the series, negative = inhibition, hits mostly inhibitors | 310,000 compounds, 3.5% hits | AID 1490, 2009;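 further: the enzyme is Sfp with the accession as filed and its product quenches rhodamine fluorescence; 0% = enzyme reaction without inhibitor and -100% = no enzyme wells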
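Fluorescence-quenching assay: 15 nM Sfp-PPTase preincubated 15 min at room temperature with compound, then 5 uM rhodamine-CoA and 12.5 uM BHQ-2-labelled YbbR peptide added. Fluorescence (ex 525/em 598 nm) read at start and after 30 min; difference gives rate.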
rTrxR1 inhibitor: qHTS Assay for Inhibitors of Mammalian Selenoprotein Thioredoxin Reductase 1 (TrxR1): qHTS. Thioredoxin reductase 1, cytoplasmic (Rattus norvegicus), O89049. Potency, µM (doses to about 114 µM), inactives show at the top dose activity change, negative = inhibition, hits mostly inhibitors. recombinant rTrxR1, NADPH fluorescence consumption, selenite substrate. 390,000 compounds, 1% hits; further: nearly all actives have a fitted effect of over 65% in size
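Rat TrxR1 (90 nM in the dispensed reagent) was pre-reduced with 400 uM NADPH for 5 min at room temperature, then incubated with compound for 15 min. After 400 uM selenite was added, NADPH fluorescence (Ex 340/Em 450 nm) was followed for 8 min.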
IDH1 R132H inh: qHTS for Inhibitors of mutant isocitrate dehydrogenase 1 (IDH1): qHTS; 390,000 compounds, 0.093% hits; IDH1-R132H enzyme, NADPH consumption, diaphorase/resazurin fluorescence; Potency, µM (titrated, usually from 76.6 µM), for the others: at the top dose activity change, negative = inhibition, usual class: inhibitors; further: nearly all actives have a fitted effect of over 65% in size
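IDH1-R132H (0.5 ug/mL dispensed) in pH 7.5 Tris buffer was preincubated 30 min with compound, then given a substrate mix of 0.016 mM NADPH and 2 mM alpha-KG for 80 min at room temperature; remaining NADPH was read by diaphorase/resazurin fluorescence.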
TrxR1 substrate: qHTS Assay for Substrates of Mammalian Selenoprotein Thioredoxin Reductase 1 (TrxR1): qHTS; purified TrxR1 substrate turnover, NADPH consumption readout; 390,000 compounds, 0.01% hits; Thioredoxin reductase 1, cytoplasmic (Rattus norvegicus), O89049; Potency, µM (doses to about 114 µM), for inactives: top-dose activity change, negative = substrate turnover; further: nearly all actives have a fitted effect of over 50% in size
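Rat TrxR1, dispensed at 90 nM, was prereduced with 400 uM NADPH (final) for 5 min at ~22 deg C, then incubated with compound 15 min before 400 uM selenite. A first-read NADPH fluorescence drop versus no-compound background flagged substrates.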
The depositor's hits bear a star; ? = inconclusive; . = no result given; ! = a repeat was not active; [ ] = dose if it differs, or a comment. A selection: hits, their analogues and other compounds. The true share with any hit is near 5.2%. The call rests on the fitted dose curve; in most records, active means well fitted curve in the direction sought with a large enough effect; inconclusive means small, poorly fitted or top-dose-only effect, or another doubt; inactive means no such curve, though single readings can be large; an effect the other way counts as inactive or inconclusive. Unless noted, on the % scale 0 is the no-effect control and ±100 the full control effect; potency means the concentration at half of the fitted maximal effect.

SMILES	PLK1 PBD block	VDR inh	Sfp inh	rTrxR1 inhibitor	IDH1 R132H inh	TrxR1 substrate
O=C(CSc1nnc(Cn2c(=O)sc3ccccc32)n1-c1ccccc1)Nc1nccs1	-18%	-28%	79µM*	27%[57.1 µM]	-11%	5%[57.1 µM]
O=C1C(=Cc2cccs2)C(=O)c2ccccc21	8.4µM*	8%	6%	-13%	1%	7%[0.457 µM]
Cc1ccc(S(=O)(=O)/N=C(/NC(=S)Nc2ccccc2)c2ccccc2)cc1	?	-25%	-15%	8.9µM*	4%	1%
COc1ccc(CN2C(=O)CN(S(C)(=O)=O)CC2(C)C(=O)Nc2c(C)cccc2C)cc1OC (configuration not stated)	-8%	.	.	.	.	.
CC(C)(C)c1ccc(C(=O)NCC(c2cccs2)S(=O)(=O)c2ccc(F)cc2)cc1 (configuration not stated)	.	13%	.	-24%[57.1 µM]	1%	-22%[57.1 µM]
CCOc1ccc(NC(=O)CCc2c(C)nc3cc(-c4ccc(Cl)cc4)nn3c2C)cc1	.	-3%	.	29%	14%	8%
COc1ccc(-c2cc(C(F)F)n3ncc(C(=O)Nc4cc(C)on4)c3n2)cc1	-7%	-5%	79µM*	4%	6%	18%[57.1 µM]
COC(=O)C1=C(Nc2ccccc2NC(=O)c2ccccc2C(=O)O)CSC1	-24%	-20%	45µM*	-21%	1%	5%
CCOC(=O)C(CC)Sc1nc2c(c(=O)[nH]c(=O)n2C)n1C/C=C(/C)Cl (configuration not stated)	2.7µM*	32µM*	14µM*	18%[57.1 µM]	1%	-6%[57.1 µM]
CC1=NN(c2cccc(C(=O)O)c2)C(=O)/C1=C\C=C\c1ccco1	8.4µM*	?	-23%	?	6%	-7%
CCCC(=O)NC(c1ccc(N(C)C)cc1)c1ccc2cccnc2c1O (configuration not stated)	27µM*	-21%	18%	-18%	10%	-7%
CSc1ncc(C(=O)NCc2ccc(C)cc2)c(-c2ccccc2)n1	.	11%	.	38%	4%	12%
CN(C)c1ccc(/C=C/c2c(Cl)cnc3ccccc23)cc1	.	.	.	16%	.	3%
Cc1ccc(NC(=O)c2ccc(=O)n(CC(=O)Nc3cc(C)cc(C)c3)n2)cc1	.	-2%	.	16%[57.1 µM]	4%	4%[57.1 µM]
CCOC(=O)CCCCC(=O)c1[nH]c(=O)[nH]c1CSc1nc(C)cc(C)n1	-3%	4%	-19%	5%[57.1 µM]	5%	-2%[57.1 µM]
NC(=O)C1CCCN(S(=O)(=O)c2ccc3ccccc3c2)C1 (configuration not stated)	0%	11%	6%	-1%	1%	0%
CCc1nc2ccc(C(=O)O)cc2nc1CC	-13%	-27%	-11%	-16%	6%	-11%
CC1(C)C2CCC(C2)C1(C)NC(=O)CNCc1cccs1 (configuration not stated)	-8%	-11%	89µM*	-12%	10%	1%
CCN(CC)CCN(C(=O)c1cc2c(ccc3ccccc32)oc1=O)c1nc2cc3c(cc2s1)OCCO3	-24%	1%	40µM*	-35%	-7%	70%
O=C(CCNC(=O)N1CC(=O)Nc2ccccc21)NCc1cccc(C(F)(F)F)c1	4%	.	.	.	-4%	.
COc1ccc2[nH]c(=O)c(CNc3ccc(C)cc3C)cc2c1	-28%	8%	45µM*	?	2%	21%
Cc1cccc(NS(=O)(=O)c2ccc3c(c2)CC(C)N3C(=O)C2CCC2)c1C (configuration not stated)	.	6%	.	19%	18%	0%
Cc1ccc(C)c(/C=N/Nc2nc3ccccc3c(=O)n2O)c1	24µM*	-20%	25µM*	2%[57.1 µM]	3%	4%[57.1 µM]
CCCCN(CCCC)CC(O)Cn1cc(/C=C/C(=O)c2ccccc2)c2ccccc21 (configuration not stated)	.	12%	.	-9%	-5%	-10%
CCCCn1c(NC(=O)c2ccc(Br)o2)c(S(=O)(=O)c2ccccc2)c2nc3ccccc3nc21	25µM*	?	9%	?	-1%	30%
SMILES	PLK1 PBD block	VDR inh	Sfp inh	rTrxR1 inhibitor	IDH1 R132H inh	TrxR1 substrate
CCCC[C@@]1(C2CCCC2)Cc2cc(OCC(=O)O)c(Cl)c(Cl)c2C1=O	-27%	50µM*!	.	19%[57.1 µM]	-11%	?
CSCC[C@H](NC(=O)[C@H](CC(C)C)N1CCC(NC(=O)[C@@H](NC(=O)[C@H](Cc2ccccc2)NC(=O)[C@H](CO)NC(=O)[C@H](CC(=O)O)NC(=O)[C@@H](N)CCCCN)C(C)C)C1=O)C(N)=O (some centres not stated)	.	-5%	-29%	.	.	.
O=C(c1ccco1)N(Cc1ccccc1)Cc1ccccn1	9%	?	-18%	8%[11.4 µM]	2%	-3%[11.4 µM]
COc1ccc(C2C(C(C)=O)=C(O)C(=O)N2c2ccc(O)cc2)cc1 (configuration not stated)	-9%	4%	-2%	-13%	12%	-16%
COc1ccc(NC(=O)/C(=C\c2cccs2)NC(=O)c2ccco2)cc1	21µM*	-11%	-1%	4%	0%	-1%
CCCN(CC(=O)Nc1ccccc1OC)C(=O)Cn1c(=O)oc2ccccc21	-1%	16%	.	-3%[57.1 µM]	-6%	0%[57.1 µM]
OC(c1ccc(F)cc1)c1nc(-c2ccc(F)c(Cl)c2)cs1 (configuration not stated)	3%	.	.	.	.	.
CC1(C)[C@H]2CC[C@]1(C)[C@@H](OC(=O)C[N+]1(C)CCOCC1)C2	-10%	5%	6%	18%[11.4 µM]	13%	-6%
CC(=O)O[C@@]12CO[C@@H]1C[C@H](O)[C@@]1(C)C(=O)[C@H](O)C3=C(C)[C@@H](OC(=O)[C@H](O)[C@@H](NC(=O)OC(C)(C)C)c4ccccc4)C[C@](O)([C@@H](OC(=O)c4ccccc4)[C@H]21)C3(C)C	.	.	8.9µM*	.	.	.
COc1ccc(S(=O)(=O)Nc2ccc(O)c(Sc3ncn[nH]3)c2)cc1	-10%	9%	-6%	13%	8%	13%
O=[N+]([O-])c1cccc(/C([O-])=C(/C(=S)Nc2cccc3ccccc23)[n+]2ccccc2)c1	-16%	3%	35µM*	-2%	0%	4%
Cc1ccc(C)c(NC(=O)Cn2c(SCC(=O)NCc3ccccc3)nc3ccccc32)c1	.	2%	.	22%[57.1 µM]	-11%	-3%[57.1 µM]
C=CSc1sc(Cl)c(N(CC)CC)c1[N+](=O)[O-]	?	-27%	13µM*	7%[57.1 µM]	1%	9%
CCOC(=O)C1=C(N)Oc2cc(O)ccc2C1c1ccc([N+](=O)[O-])cc1 (configuration not stated)	-5%	-6%	25µM*	19%	9%	-3%
COc1cc(-c2oc3cc(O)ccc3c(=O)c2O)ccc1O	.	6%	?	.	.	.
